The list is not random: actives were taken first. Their share in the collection is about 7.5%.
SMN2 splice up: qHTS Assay for Enhancers of SMN2 Splice Variant Expression. HEK293 SMN2-luciferase splicing reporter, luminescence, 30-36 h. Potency, µM (doses to about 46.1 µM), inactives show at the top dose activity change, positive = activation, usual class: activators. 210,000 compounds, 2.8% hits; also: % of control where 0% means no effect; nearly all actives have a fitted effect of over 55% in size
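qHTS luciferase splicing reporter: luminescence rises when SMN2 exon 7 is included in transfected HEK293 cells. Compound exposure lasted 30-36 h at 37C, with 4.5 mM final sodium butyrate as control, followed by a ONE-Glo read.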
ELG1 genotoxic: qHTS screen for small molecules that induce genotoxicity in human embryonic kidney (HEK293T) cells expressing luciferase-tagged ELG1 | HEK293T ELG1-luciferase reporter, luminescence, 16 h | Potency, µM (highest dose often 46 µM), for the others: at the highest dose activity change, positive = activation, usual class: activators | 330,000 compounds, 1.3% hits; also: % of control where 0% means no effect; nearly all actives have a fitted effect of over 60% in size
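Luminescence read-out: rising ELG1-luciferase signal, reflecting elevated ELG1 protein under genetic stress, flags genotoxic compounds. Cells were treated for 16 hr at 37 °C before ONE-Glo detection.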
KinaseGlo FLuc: Counterscreen for Luciferase (Kinase-Glo TM) Inhibition; Kinase-Glo luciferase, ATP luminescence, 8 min; Potency, µM (doses to about 38.3 µM), inactives show at the top dose activity change, negative = inhibition, most hits filed as inhibitors; 200,000 compounds, 0.28% hits; also: % is scaled to controls: 0 for no effect and ±100 for the full control effect; nearly all actives have a fitted effect of over 60% in size
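Luminescence was the read-out, taken after 8-minute incubation at ambient temperature. Luciferase turned over luciferin with 10 uM ATP in imidazole pH 7.2 buffer containing KCl, MgCl2, Tween 20 and BSA.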
NPC1 promoter act: qHTS Assay for NPC1 Promoter Activators; 320,000 compounds, 2.4% hits; AID 485313, 2010; Potency, µM (titrated, usually from 9.22 µM), without a hit: top-dose activation, most hits filed as activators; Huh7 NPC1 promoter luciferase reporter, 24 h; also: % of control where 0% means no effect; nearly all actives have a fitted effect of over 60% in size
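Compounds in DMSO were transferred onto Huh7 NPC1-luciferase reporter cells pre-incubated 2 h; after 24 h at 37 °C, Amplite reagent was dispensed and luminescence recorded 10 min later.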
FLuc counter: qHTS profiling assay for firefly luciferase inhibitor/activator using purifed enzyme and Km concentrations of substrates (counterscreen for miR-21 project) | Luciferin 4-monooxygenase (Photinus pyralis), P08659 | purified FLuc, Km substrates, luminescence inhibition | 360,000 compounds, 6.9% hits | Potency, µM (doses to about 57.5 µM), for the others: at the highest dose activity change, negative = inhibition, usual class: inhibitors | AID 588342, 2011;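 also: plate controls were vehicle for no effect and reference inhibitor for full effect; nearly all actives have a fitted effect of over 55% in size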
Target sequence (P08659 whole entry, looked up): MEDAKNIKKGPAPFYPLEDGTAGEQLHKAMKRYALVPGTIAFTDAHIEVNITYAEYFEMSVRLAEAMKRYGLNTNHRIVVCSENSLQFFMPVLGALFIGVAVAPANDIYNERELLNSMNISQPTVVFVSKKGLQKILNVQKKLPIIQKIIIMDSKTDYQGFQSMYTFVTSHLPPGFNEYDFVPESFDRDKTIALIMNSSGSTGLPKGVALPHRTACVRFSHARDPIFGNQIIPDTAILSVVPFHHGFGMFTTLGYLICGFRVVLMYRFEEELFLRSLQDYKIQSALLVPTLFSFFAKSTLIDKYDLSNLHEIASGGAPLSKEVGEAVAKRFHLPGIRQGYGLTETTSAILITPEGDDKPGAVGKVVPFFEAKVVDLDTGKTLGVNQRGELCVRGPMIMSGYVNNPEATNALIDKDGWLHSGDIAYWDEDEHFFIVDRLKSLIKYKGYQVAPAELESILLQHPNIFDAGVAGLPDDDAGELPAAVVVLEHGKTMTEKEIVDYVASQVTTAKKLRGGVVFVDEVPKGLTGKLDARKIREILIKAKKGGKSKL
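Biochemical qHTS of compounds, final roughly 60 µM downward over six points, against 10 nM purified firefly luciferase using Km concentrations of substrates (10 uM D-luciferin, 10 uM ATP) in Tris acetate pH 7.5 buffer; luminescence output.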
Rab9 prom act: qHTS Assay for Rab9 Promoter Activators; Huh7 Rab9 promoter-luciferase reporter, luminescence, 24 h; Potency, µM (highest dose often 9.22 µM), inactives show top-dose activation, negative = inhibition, most hits filed as activators; 320,000 compounds, 2.8% hits; AID 485297, 2010; also: % of control where 0% means no effect; nearly all actives have a fitted effect of over 60% in size
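Using Huh7 cells stably transfected with Rab9 promoter–luciferase, compounds were incubated 24 h at 37 °C, 5% CO2; luciferase luminescence was read 10 min after reagent addition.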
Active calls of the source: *; u = inconclusive; x = not tested or not shown; ! = not active in a repeat; [ ] = another dose, or the depositor's remark. Calls follow the shape of the dose curve; as a rule, active = well fitted curve in the direction sought with a large enough effect; inconclusive = small, poorly fitted or top-dose-only effect, or another doubt; inactive = no such curve, though single readings can be large; an effect the other way counts as inactive or inconclusive. Potency is read from the fitted curve at half-maximal effect.

SMILES	SMN2 splice up	ELG1 genotoxic	KinaseGlo FLuc	NPC1 promoter act	FLuc counter	Rab9 prom act
Cc1ccsc1C(=O)Nc1nccs1	x	25%	x	u	u	u
COc1cc(-c2nnc(NC(=O)c3ccco3)o2)cc(OC)c1OC	x	5%	x	-1%	-3%	-5%
CCn1c(=O)c(C(=O)Nc2ccc(C(C)=O)cc2)nc2ccccc21	28%	x	x	x	15µM*	x
Cc1ccc2nc(Nc3ncc4c(n3)CCCC4=O)nc(C)c2c1	6%	0%	10%	-2%	-1%	5%
COc1ccccc1OCCSc1nc2ccccc2c(=O)[nH]1	u	u	-1%	16%	u	15%
Cc1ccc(N2C(=O)c3n[nH]c(C)c3C2c2ccco2)cc1 (stereo not drawn)	u	u	1%	u	8.5µM*	23%
Cc1cccc(-c2nc(-c3ccc4c(c3)[nH]c(=O)n4C)no2)c1	x	x	x	x	1%	x
Nc1c(-c2ccc(Cl)cc2)cnn1-c1cccc([N+](=O)[O-])c1	-4%	15%	-9%	29%	15µM*	u
O=C(NCC(c1cccnc1)N1CCc2ccccc2C1)C(=O)Nc1cccc(Cl)c1 (stereo not drawn)	x	x	x	x	0%	x
CCc1ccc(OCC(=O)Nc2ccncc2)cc1	x	-2%	x	0%	11µM*	2%
CCOc1ccc(N=C(NN)c2ccc3ccccc3n2)cc1	15%	u	-1%	29%	11µM*	u
CCOC(=O)c1c(NC(=O)Nc2ccc(F)cc2)sc(C(=O)N(C)C)c1C	-3%	x	x	x	-6%	x
Cc1cn2c(=O)c(S(=O)(=O)NCCc3ccccc3)c(C)nc2s1	x	x	x	x	0%	x
O=C(N/N=C/C1CC2C=CC1C2)c1ccccc1O (stereo not drawn)	x	1%	x	0%	21µM*	-9%
COc1ccc(OC)c(/C=N\NC(=O)c2cc3c(ccc4ccccc43)o2)c1	x	-9%	x	2%	-14%	4%
CCOC(=O)N1CCc2c(sc3c2c(=O)n(-c2ccc(CC)cc2)c(=O)n3Cc2ccc(F)cc2Cl)C1	-15%	x	x	x	2%	x
Cc1ccc(NC(=O)CCNC(=O)c2ccccc2Cl)nc1	x	10%	x	-1%	-1%	0%
COc1ccc(CNC(=O)c2cc(-c3ccccc3OC)on2)cc1	-11%	0%	6%	-1%	17µM*	-2%
COc1ccc(N2C(=O)c3ccccc3NC2c2ccc(OC)c(COc3ccccn3)c2)cc1 (stereo not drawn)	13µM*	u	4%	u	-2%	u
O=C(NCc1ccc(-c2nc3ccccc3s2)cc1)c1cc2ccccc2o1	x	12%	x	1%	u	2%
CC(C)c1ccc(OCC(=O)Nc2ccc(S(=O)(=O)Nc3ncccn3)cc2)cc1	3%	x	x	x	9.5µM*	x
O=C(Nc1nnc(-c2ccc(Br)cc2)o1)c1ccco1	x	6%	x	22%	2.7µM*	u
O=C(Nc1ccc2c(c1)OCO2)c1cncc(Br)c1	21%	6%	-8%	u	27µM*	u
CN1c2ccccc2C(O)=C(C(=S)Nc2ccccc2)S1(=O)=O	-16%	-12%	5%	-1%	u	-7%
